# Measured values: the supplement of paper PMC7411640
# Where a name gives a salt, the structure may show the parent alone.
# Test system: MDA-MB-468
# Assay: phospho-S6 immunofluorescence (DAPI-normalised), per-plate z-score; higher = higher phospho-S6 signal (less pathway suppression)
# Details: 24 h
# Method: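 GPCR-targeted compound library (MedChemExpress HY-L006) tested on MDA-MB-468 PTEN-null TNBC cells in 384-well plates at 0.1, 1 or 10 uM, combined with vehicle, GDC0941 450 nM or lapatinib 1 uM, for 24 h. Phospho-S6 (S240/244) immunofluorescence normalised to DAPI and expressed as a per-plate z-score; values are the mean of biological triplicates.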
Compound,phospho-S6 immunofluorescence (z-score) (co-treatment: GDC0941 450 nM),phospho-S6 immunofluorescence (z-score) (co-treatment: lapatinib 1 uM),phospho-S6 immunofluorescence (z-score) (co-treatment: vehicle)
CN(C)CCN1C(=O)c2cccc3cc(NC(N)=O)cc(c23)C1=O (compound 10 µM),1.29,7.09,0.12
OCCOCCN1CCN(C2=Nc3ccccc3Sc3ccccc32)CC1 [Quetiapine] (compound 10 µM),0.95,-0.32,0.64
Cc1nc(C(=O)N2CCC[C@H]2Cc2nnc(-c3ccccc3)o2)c(-c2ccccc2F)s1 (compound 10 µM),0.95,0.29,0.17
Cc1ccccc1N1CCN(CCc2nnc3n2CCCC3)CC1 [Dapiprazole (hydrochloride)] (compound 10 µM),0.31,-0.49,-0.32
Nc1nccc(/C=C/c2ccccc2)n1 (compound 10 µM),-1.32,-0.81,0.3
CNS(=O)(=O)CCc1ccc2[nH]cc(C3CCN(C)CC3)c2c1 [Naratriptan (hydrochloride)] (compound 10 µM),-0.23,0.4,0.18
CCOC(=O)N1CCC(=C2c3ccc(Cl)cc3CCc3cccnc32)CC1 [Loratadine] (compound 10 µM),-1.77,-0.82,-1.25
C[N+]1(C)[C@@H]2CC[C@H]1C[C@@H](OC(=O)C(O)c1ccccc1)C2 (some centres not stated) [Homatropine (methylbromide)] (compound 10 µM),0.87,1.2,1.2
NCCc1c[nH]cn1 [Histamine (phosphate)] (compound 10 µM),-0.41,-0.13,0.1
OC(CNCC(O)C1CCc2cc(F)ccc2O1)C1CCc2cc(F)ccc2O1 (configuration not stated) [Nebivolol (hydrochloride)] (compound 10 µM),-2.5,-3.76,-2.22
NC(=O)C(c1ccccc1)(c1ccccc1)[C@@H]1CCN(CCc2ccc3c(c2)CCO3)C1 [Darifenacin (hydrobromide)] (compound 10 µM),-1.6,-1.5,0.03
CC(C)=CCC/C(C)=C/CC/C(C)=C/CSc1ccccc1C(=O)O [Salirasib] (compound 10 µM),0.9,0.86,-0.02
Cc1cc2c(s1)Nc1ccccc1N=C2N1CCN(C)CC1 [Olanzapine] (compound 10 µM),0.77,0.3,0.35
Nc1ncnc2c1ncn2C1CCCO1 (configuration not stated) (compound 10 µM),0.45,-0.67,-0.21
